This passage reports inhibition results from PubChem BioAssay AID588852 (The Scripps Research Institute Molecular Screening Center, 2011).

Among all 360,000 compounds or so, about 4,600 (1.3%) were called active. For the sample, actives were picked, then their nearest neighbours and some compounds at random. A number with no mark means an inactive call.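 The calls were made as follows: active = percent inhibition above its own plate's cutoff, namely the mean of that plate's compound wells plus 3 SD; inactive = the rest.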

The experiment deals with Muscarinic acetylcholine receptor M1 (Homo sapiens) (UniProt P11229). Briefly: CHRM1 blockers of acetylcholine calcium response – CHO-K1 cells, Fluo-8 calcium fluorescence, 1536-well, primary screen (AID 588852).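 Also: peak over basal fluorescence ratio during 140 s after agonist addition; 0% = ACh EC80 plus DMSO and 100% = DMSO alone without agonist.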 The conditions noted are these: CHO-K1 hM1, Fluo-8 calcium fluorescence, ACh EC80 antagonist; at 3 µM; hits give high values.
Muscarinic acetylcholine receptor M1 (Homo sapiens), sequence (P11229 whole entry, looked up): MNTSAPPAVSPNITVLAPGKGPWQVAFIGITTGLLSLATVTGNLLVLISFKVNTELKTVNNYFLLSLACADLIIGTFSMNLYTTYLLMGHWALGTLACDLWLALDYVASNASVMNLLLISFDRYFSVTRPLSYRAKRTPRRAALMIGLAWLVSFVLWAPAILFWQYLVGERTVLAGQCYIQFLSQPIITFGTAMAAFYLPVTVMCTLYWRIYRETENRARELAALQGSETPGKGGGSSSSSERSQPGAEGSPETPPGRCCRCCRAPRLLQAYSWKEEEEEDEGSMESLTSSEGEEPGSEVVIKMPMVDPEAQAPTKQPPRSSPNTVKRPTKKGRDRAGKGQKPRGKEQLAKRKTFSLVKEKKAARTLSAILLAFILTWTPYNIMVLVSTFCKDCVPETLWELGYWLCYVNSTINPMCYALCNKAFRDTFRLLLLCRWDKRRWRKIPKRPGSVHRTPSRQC
As usually defined, the inhibition is the change of the read-out against control, counted positive when it falls. For the compound `Cc1cccc(C)c1-n1nnnc1C(CCc1ccccc1)N1CCN(C/C=C/c2ccccc2)CC1` (stereo not drawn), the inhibition was -27.1%.
On to `COC(=O)c1ccccc1Sc1c(/C=N/OCc2ccc(Cl)cc2)c(C(F)(F)F)nn1C`, for which the inhibition is 6.15%.
`CCCCC(=O)NNC(=S)NC(=O)C(c1ccccc1)c1ccccc1`: the inhibition is 68.7% (active).
With `CN(C)Cc1ccccc1C1(O)c2ccccc2CSc2ccccc21` (stereo not drawn), the inhibition was 20.6%.
Turning to `Cc1c(CN2CCC(C)CC2)c(=O)n(-c2ccccc2)n1C`, the inhibition was 8.27%.
On to `CN1CCN(c2ccc([N+](=O)[O-])c(Sc3nc4ccccc4[nH]3)c2)CC1`, for which the inhibition is -0.69%.
With `Cc1ccc(S(=O)(=O)N2CCN(Cc3cccc(C)c3O)CC2)cc1`, the inhibition was 4.67%.
`NC(c1csc(NC(=O)Nc2cccc(C(F)(F)F)c2)n1)C1CCCCC1` (stereo not drawn): the inhibition was 2.03%.
As to `CN(Cc1ccccc1)C(=O)CCC1CCN(C(=O)c2ccco2)CC1`, the inhibition is 31.3% (active).
Take `COC(=O)c1ccc(CN2CCC(CO)(Cc3ccc(OC)cc3)CC2)cc1`: the inhibition is 53.5% (active).
In the case of `COc1cccc(CNC(C)C(=O)Nc2ccc(S(=O)(=O)N3CCCC3)cc2)c1` (stereo not drawn), the inhibition is 39.5% (active).
Take `Cc1nn(CCCC(=O)NCc2ccccc2Cl)c(=O)c2nccn12`: the inhibition is -19.9%.
On to `CCOc1ccc(CCN2C(=S)N([C@@H](CC(C)C)CN3CCC[C@@H]3CN3C(=S)NC[C@@H]3Cc3ccc(O)cc3)C[C@@H]2Cc2ccc(O)cc2)cc1`, for which the inhibition is -5.61%.
For `COc1ccc(C(CCN(Cc2ccc(OC)c(OC)c2)C(=O)CCl)c2ccccc2)cc1` (stereo not drawn), the inhibition was -0.77%.
Regarding `COc1cc(C2OC(c3cc(OC)c(OC)c(OC)c3)C(C)C2C)cc(OC)c1OC` (stereo not drawn), the inhibition was 0.63%.
As for `CCN1CCN(c2ccc([N+](=O)[O-])cc2C(=O)c2ccc(Cl)cc2)CC1`, the figure is 96.3% (active).
With `O=C(Nc1cccc2ccccc12)c1[nH]c(-c2ccccc2)c2c1C(=O)N(C1CC1)C2=O` the figure was -24.4%; with `COC(=O)CCCC1=CC2=C(c3ccccc3)C(=O)C(C)(OC(=O)C3CCCC3)C(=O)C2=CN1c1ccc(OC)cc1` (stereo not drawn), 4.39%.
Take `O=C(NNC(=O)c1ccc(-c2ccccc2)cc1)Nc1ccccc1`: the inhibition is -2.91%.
With `CSc1ccc(CNC(=O)C2(C)CCCN2C)cc1` (stereo not drawn), the inhibition is -11.7%.
`O=C(c1ccccc1)C(O)(CN1CCCCC1)c1ccccc1` (stereo not drawn): the inhibition is 1.74%.
In the case of `COc1ccc(C2CC(c3cccs3)=NN2C(=O)CSc2nnc(N)s2)cc1OC` (stereo not drawn), the inhibition was 48.8% (active).
On to `CC(=NNC(=O)c1ccc2nc[nH]c2c1)c1ccc(Br)cc1`, for which the inhibition was 35.2% (active).
Take `Cc1ccc(OCCCCN2CCCCC2)c(Br)c1`: the inhibition was 22.6%.
On to `CC(=O)Nc1ccc(NC(=O)[C@@H](NC(=O)c2cccc(C)c2)C(C)C)cc1`, for which the inhibition was -11.7%.
As for `CN(Cc1ccc(F)cc1Cl)S(=O)(=O)c1cccs1`, the figure is -6.7%.
Take `COc1ccc(C2c3c(C)nn(-c4ccccc4)c3NC(=O)N2c2ccccc2)cc1` (stereo not drawn): the inhibition is -12.4%.
As to `CCCCOc1ccc(CON(C(C)=O)C(C)=O)cc1Cl`, the inhibition was 6.46%.
For the compound `O=C(c1ccco1)N1CCN(CCOc2ccccc2)CC1`, the inhibition was -9.86%.
Regarding `CN1CCN(C(=O)N2c3ccccc3CCc3ccccc32)CC1`, the inhibition was 96.2% (active).
For the compound `COc1ccccc1N1CCN(CCCCOc2ccc(F)cc2)CC1`, the inhibition is 30.4% (active).
With `CCC1Sc2ccc(S(=O)(=O)CCC(=O)NCc3cccs3)cc2NC1=O` (stereo not drawn) the figure was -5.05%; with `CCSC1=NCCN1S(=O)(=O)c1ccc(F)cc1`, 7.85%.
As for `COC(=O)c1ccc(NC(=O)CN(c2ccc(C)cc2)S(=O)(=O)c2c(C)n[nH]c2C)cc1`, the figure is -8.36%; as for `CCOc1cc(/C=N/NC(=O)c2ccc(CSc3nncn3C)cc2)ccc1OCC(=O)N1CCOCC1`, -1.07%; as for `O=C(CCCCCn1c(=S)[nH]c2cc3c(cc2c1=O)OCO3)N1CCN(c2ccc(F)cc2)CC1`, -8.71%.
Take `COc1cc(CN2CCCC(C(=O)c3ccc(SC)cc3)C2)cc(Cl)c1O` (stereo not drawn): the inhibition was -1.81%.
With `COc1ccccc1N1CCN(CC(=O)NCCc2ccc(S(N)(=O)=O)cc2)CC1` the figure was 4.39%.
Regarding `Cc1ccccc1C#CC1=CC(=O)CC(C)(C)C1`, the inhibition was -7.17%.
With `CN(C)CCCO/N=C(\c1ccccc1)c1ccncc1` the figure was 34.6% (active).
Consider `COc1ccc(Cl)cc1NC(=O)CN(C)C(=O)c1cc2ccccc2cc1OC`, for which the inhibition is -2.48%.
As for `Cc1cc(OCCCN2CCN(Cc3ccccc3)CC2)ccc1[N+](=O)[O-]`, the inhibition is 54.7% (active).
With `CCCc1nnc(SCC(=O)Nc2ccc(C(=O)OCC)cc2)o1` the figure was 9%; with `CC(=O)Nc1ccc(NC(=O)CSc2nnnn2C2CCCCC2)cc1`, -17.6%.
Regarding `CC(=O)Nc1ccc(CNc2nc(NCCN(C)C)nc3cc(-c4ccccc4)sc23)cc1`, the inhibition was -17.6%.
`CC1=C(C(=O)N2CCOCC2)CC(CC(=O)NCc2cccs2)C(=O)N1CCCN1CCCC1=O` (stereo not drawn): the inhibition is 4.82%.
For `O=C(NC(Cc1ccc(O)cc1)C(=O)O)/C(=C/c1ccccc1)NC(=O)c1ccccc1` (stereo not drawn), the inhibition was -14.6%.
On to `O=C(N=C1SC2CS(=O)(=O)CC2N1c1ccccc1)c1ccccc1` (stereo not drawn), for which the inhibition is -9.89%.
As for `Cc1sc2ccccc2c1CNC[C@H]1O[C@@H](n2ccc(=O)[nH]c2=O)[C@H](O)[C@@H]1O`, the figure is -6.07%; as for `CCOC(=O)N1CCN(Cc2nnc(-c3ccccc3Cl)o2)CC1`, -15.1%; as for `O=S(=O)(/C=C/c1ccccc1)N1CCNCC1`, -8.17%.
Consider `COc1cccc(OC)c1C(=O)N1CCN(Cc2ccccc2F)CC1`, for which the inhibition is -1.36%.
Take `CCCCn1nnnc1C(c1cccc(OC)c1OC)N1CCN(C/C=C/c2ccccc2)CC1` (stereo not drawn): the inhibition was 34.7%.
With `COc1cccc(C(=O)OCC(=O)c2[nH]c(C)c(C(C)=O)c2C)c1`, the inhibition was 8.52%.
With `Cn1cncc1COC(=O)c1ccc(Cl)cc1` the figure was 88.4% (active); with `COc1ccc(NC(=O)NC2CC3CCCC(C2)N3Cc2ccccc2)cc1` (stereo not drawn), 1.24%.
On to `O=C(CN1CCCCC1)N1c2ccccc2Sc2ccc(C(F)(F)F)cc21`, for which the inhibition is 96.8% (active).
As for `CCC1=Nc2cc(C(=O)NCCCN3CCOCC3)ccc2Sc2ccc(Br)cc21`, the inhibition is 1.43%.
